Source: PubChem
Rows were chosen to be rich in hits. Some 7.2% of all compounds tested hit in one or more screens of this group.
RE007 growth inh = qHTS Assay for Inhibitors of the HIV-1 protein Vpr; S. pombe RE007 Vpr strain, BacTiter-Glo ATP luminescence, 24 h; Potency, µM (series often up to 92.2 µM), actives largely listed as inhibitors; hit rate 0.21% among 360,000; AID 651644, 2012; active means well fitted falling curve with a large enough effect; inconclusive means small, poorly fitted or top-dose-only effect; inactive means no such curve, though single readings can be large or run the other way; further: nearly all actives have a fitted effect of over 50% in size
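Fission yeast strain RE007, carrying one chromosomally integrated HIV-1 vpr copy, was seeded at OD 0.01 in PMG+AL medium with 23 nL pinned compound. After 24 h at 30 °C and 99% humidity, viability was read by BacTiter-Glo luminescence.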
Sm TGR inh = qHTS Assay for the Inhibitors of Schistosoma Mansoni Peroxiredoxins; purified TGR, DTNB reduction, TNB absorbance 405 nm; Potency, µM (titrated, usually from 114 µM), usual class: inhibitors; hit rate 3% among 360,000; further: nearly all actives have a fitted effect of over 60% in size
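TGR 20 nM + NADPH 100 uM (dispensed conc.), cpd preinc 15 min RT; start with NADPH (500 uM addition) then DTNB (15 mM addition). Kinetic TNB absorbance, 405 nm filter. Four-parameter Hill fit across titration.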
FMDV antiviral = High Throughput Screening for Foot and Mouth Disease Virus Antivirals; Potency, µM (series often up to 57.9 µM), usual class: inhibitors; hit rate 1.2% among 410,000; FMDV antiviral cell-based qHTS; calls by dose curve; tested in HEK293T cells; further: read-out not given here; nearly all actives have a fitted effect of over 45% in size
HCV inhibitor = qHTS Assay for Inhibitors of Hepatitis C Virus (HCV). hit rate 3.4% among 340,000. Potency, µM (highest dose often 41.8 µM), usual class: inhibitors. Huh7.5.1 HCVcc-Cre infection, luciferase reporter, 44 h
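Luciferase read-out (15 sec integration) after a 15 min room-temperature substrate step quantifies HCVcc-Cre infection. Cells, 1,000 per well, had compound added 4 h post-plating, then virus at ~0.5 moi, and were cultured 44 h.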
LASV entry inh = qHTS for Inhibitors of binding or entry into cells for Lassa Virus; Lassa virus pseudotype entry inhibition, cell reporter; Potency, µM (top dose mostly 37.9 µM), most hits filed as inhibitors; hit rate 1.2% among 300,000; calls by dose curve; tested in HEK293 cells; further: nearly all actives have a fitted effect of over 50% in size
Marburg entry inh = qHTS for inhibitors of binding or entry into cells for Marburg Virus. Marburg virus pseudotyped entry inhibition, cell reporter. Potency, µM (series often up to 37.8 µM), usual class: inhibitors. hit rate 1.8% among 300,000; calls by dose curve; tested in HEK293 cells
Large screens that a line does not name were inactive. Unless noted, the call rests on the fitted dose curve; in most records, active means well fitted curve in the direction sought with a large enough effect; inconclusive means small, poorly fitted or top-dose-only effect, or another doubt; inactive means no such curve, though single readings can be large; an effect the other way counts as inactive or inconclusive.

CC(=O)C(=Cc1ccc(O)cc1)C(C)=O	Sm TGR inh 45µM (no result: RE007 growth inh, LASV entry inh, Marburg entry inh)
CN(C)[C@@H]1C(=O)C(C(N)=O)=C(O)[C@@]2(O)C(=O)C3=C(O)c4c(O)cccc4[C@@](C)(O)C3[C@H](O)C12 (some centres undefined)	Sm TGR inh 8.9µM (no result: LASV entry inh, Marburg entry inh)
CCc1ccc(C2=NN(CCC(=O)NCCc3ccccc3)C(=O)CC2)cc1	none (no result: RE007 growth inh, HCV inhibitor, Marburg entry inh)
O=[N+]([O-])c1ccc(S(=O)(=O)N2CCn3cccc3C2c2ccccc2F)cc1 (centres undefined)	Sm TGR inh 35µM, FMDV antiviral inconclusive (no result: RE007 growth inh, HCV inhibitor, Marburg entry inh)
COC(=O)c1ccc(CN2CCN(Cc3ccc(C(=O)OC)o3)CC2)o1	Sm TGR inh 35µM
Cc1ccc(OCC(=O)Nc2ccccc2C(=O)OCc2cc(=O)n3ccsc3n2)cc1C	none (no result: RE007 growth inh, HCV inhibitor, Marburg entry inh)
O=C(O)c1cccc(N2C(=O)c3ccc(C(=O)c4cccc([N+](=O)[O-])c4)cc3C2=O)c1	Sm TGR inh 50µM
CCOC(=O)c1cnc2c(OC)cccc2c1N1CCN(c2ccccc2OC)CC1	FMDV antiviral inconclusive, HCV inhibitor inconclusive, LASV entry inh inconclusive, Marburg entry inh inconclusive
N=c1c2c(ncn1Cc1ccco1)Oc1ccc3ccccc3c1C2c1ccccc1 (centres undefined)	FMDV antiviral inconclusive, HCV inhibitor inconclusive, LASV entry inh inconclusive, Marburg entry inh 9.2µM
COc1ccc2c(c1)c(C(O)CN1CCC(Cc3ccccc3)CC1)c(C)n2C (centres undefined)	HCV inhibitor inconclusive, LASV entry inh inconclusive, Marburg entry inh inconclusive
CCc1nnc2n1N(C(C)=O)C(c1ccc(C(C)(C)C)cc1)=C(C(C)=O)S2	FMDV antiviral inconclusive, LASV entry inh 11µM (no result: RE007 growth inh, HCV inhibitor, Marburg entry inh)
COc1ccccc1CNC(=O)C(NS(=O)(=O)c1ccc2c(c1)CCN2C(C)=O)C(C)C (centres undefined)	none (no result: RE007 growth inh, HCV inhibitor)
CCCn1c(=O)[nH]c(=O)c2c1nc(-c1ccc(OC)c(Br)c1)n2CCOC	LASV entry inh 7.9µM
CCCCCn1c(=O)c(C(=O)Nc2ccccc2N)c(O)c2ccccc21	HCV inhibitor inconclusive (no result: LASV entry inh, Marburg entry inh)
C=C1c2cccc(O)c2C(O)=C2C(=O)[C@]3(O)C(O)=C(C(N)=O)C(=O)C(N(C)C)C3C(O)C12 (some centres undefined)	none (no result: RE007 growth inh, Sm TGR inh, HCV inhibitor, LASV entry inh, Marburg entry inh)
COc1ccc(/C(O)=C2\C(=O)C(=O)N(CCCN(C)C)[C@H]2c2ccccc2)cc1OC	none (no result: RE007 growth inh, Sm TGR inh, FMDV antiviral, HCV inhibitor, LASV entry inh)
Cc1ccc([N+](=O)[O-])cc1NC(=O)Nc1cccc(F)c1	FMDV antiviral 28µM, HCV inhibitor inconclusive (no result: LASV entry inh, Marburg entry inh)
Cc1ccccc1OCCCCn1nnc2sc3c(c2c1=O)CCC(C)C3 (centres undefined)	LASV entry inh inconclusive (no result: RE007 growth inh, HCV inhibitor)
COc1ccc(CNC(=O)CN2C(=O)CCn3nc(-c4cn(C)c5ccccc45)cc32)cc1	none (no result: RE007 growth inh, HCV inhibitor, Marburg entry inh)
Cc1nc2ccc(NC(=O)c3ccc(Br)o3)cc2s1	Marburg entry inh inconclusive
O=C(/C=C/c1ccco1)Nc1sc2c(c1C(=O)O)CCC2	Sm TGR inh 40µM, LASV entry inh inconclusive, Marburg entry inh inconclusive
COc1cccc2ccc(CN3CCC4(CC3)c3ccccc3[C@@H](NC(=O)c3ccccc3)[C@@H]4O)nc12	none (no result: RE007 growth inh, Sm TGR inh, HCV inhibitor, LASV entry inh, Marburg entry inh)
Nc1ncc(S(=O)(=O)Nc2ccc(F)cc2F)cn1	none (no result: RE007 growth inh, HCV inhibitor, Marburg entry inh)
Cc1ccc([N+](=O)[O-])cc1NC(=S)NC(=O)CC(C)(C)C	none (no result: HCV inhibitor)
COc1ccc(Cn2c(SCc3ccc(C(=O)NCc4ccc(C)cc4)cc3)nc3cccnc32)cc1	none (no result: RE007 growth inh, HCV inhibitor, LASV entry inh)
CN1C[C@H](C(=O)N[C@]2(C)O[C@@]3(O)[C@@H]4CCCN4C(=O)[C@H](Cc4ccccc4)N3C2=O)CC2c3cccc4[nH]cc(c34)C[C@H]21 (some centres undefined)	none (no result: LASV entry inh, Marburg entry inh)
Cc1ccc(CN2C(=O)N/C(=C/c3ccc(-c4ccc(C(=O)O)cc4)o3)C2=O)cc1	Sm TGR inh inconclusive (no result: LASV entry inh, Marburg entry inh)
COc1ccc(Cl)cc1C(=O)Nc1ccc2oc(-c3ccc(C(C)(C)C)cc3)nc2c1	none (no result: RE007 growth inh, HCV inhibitor, Marburg entry inh)
NNc1nc2c(-c3cccc(C(F)(F)F)c3)nnn2c2ccccc12	HCV inhibitor 14µM, LASV entry inh inconclusive, Marburg entry inh inconclusive
Cc1ccc(S(=O)(=O)C[C@@H]2OC3CCCCC3N2S(=O)(=O)c2ccc(C)cc2)cc1 (some centres undefined)	none (no result: Sm TGR inh, HCV inhibitor, LASV entry inh, Marburg entry inh)
O=C(NCc1nnc(SCc2ccccc2)n1-c1ccc(F)cc1)C12CC3CC(CC(C3)C1)C2	FMDV antiviral 25µM, HCV inhibitor inconclusive, Marburg entry inh inconclusive
